tim23-1 inh: growth inhibitors of tim23-1 mutant yeast, primary screen, luminescence, uHTS; S. cerevisiae tim23-1 growth, BacTiter-Glo luminescence, 24 h; inhibition, % at 20 µM; hit rate 1.3% among 330,000; AID 463212, 2010;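 active = growth inhibition of the mutant yeast at or above 50%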;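 note: temperature-sensitive mutant grown at 25 °C; plate controls were DMSO-treated mutant yeast for no effect and medium wells lacking yeast for full effect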
tim10-1 inh: growth inhibitors of tim10-1 mutant yeast, primary screen, luminescence, uHTS | inhibition, % at 20 µM | hit rate 2.2% among 330,000 | S. cerevisiae tim10-1 ts strain growth, BacTiter-Glo, 24 h | AID 463190, 2010;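 active = inhibition of at least 40%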;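 note: mutant grown at 25 °C; 0% = DMSO wells with yeast and 100% = wells holding no yeast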
SKKanGAS inh: S. pyogenes SKKanGAS growth inhibitors in kanamycin, primary screen, streptokinase expression inhibitor project, SKKanGAS strain, BacTiter-Glo luminescence; 6 h; hit rate 1.3% among 300,000; inhibition, % at 7.5 µM; AID 1662, 2009;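 active = mean replicate score, as percent of positive control median, at least 50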;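 note: strain carries kanamycin resistance gene driven by streptokinase promoter and grows in 40 µg/ml kanamycin; loss of luminescence reflects streptokinase promoter inhibition or plain growth inhibition; 0% = median of DMSO wells and 100% = positive control at its reference dose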
TIM10 inh: growth inhibitors of isogenic TIM10 control yeast, primary screen, counter-screen for tim10-1 yeast inhibitor project, luminescence, uHTS | hit rate 1.4% among 330,000 | AID 463195, 2010 | S. cerevisiae TIM10 strain growth, BacTiter-Glo luminescence, 24 h | inhibition, % at 10 µM;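 active = inhibition of 40% or more at the single tested concentration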;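 note: wild-type TIM10 isogenic control strain grown at permissive 25 °C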
NLRP3 yeast inh: NALP3 inflammasome inhibitors in reconstituted yeast, primary screen, luminescence, uHTS; AID 2825, 2010; inhibition, % at 10 µM; hit rate 0.39% among 330,000; Yeast reconstituted NLRP3/ASC/caspase-1, beta-gal luminescence, 24 h;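 active = inhibition of 50% or more; inactive = inhibition below 50%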;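 note: plate controls were induced DMSO wells for no effect and uninduced yeast grown without galactose for full effect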
PfHsp90 yeast 2: growth inhibition of PfHsp90-expressing yeast, primary screen, antimalarial PfHsp90 inhibitor project, S. cerevisiae, BacTiter-Glo luminescence, single point, set 2; BacTiter-Glo ATP, 48 h; yeast lacking PDR1 and PDR3 efflux regulators; inhibition, % at 9.4 µM; hit rate 0.32% among 310,000; AID 504621, 2011;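 active = every replicate shows inhibition above about 80%, whatever the replicate mean, limit read from the data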;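 note: 0% = DMSO neutral controls and 100% = 20 µM radicicol positive controls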
tim23-1 confirm: tim23-1 mutant yeast growth inhibitors, confirmation, luminescence, single concentration; inhibition, % at 20 µM; shares compounds with tim23-1 inh; AID 463218, 2010; S. cerevisiae tim23-1 growth, BacTiter-Glo luminescence, 24 h; hit rate 83% among 4,400;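 active = inhibition above about 39% in either of two replicate wells at 20 µM, limit read from the data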;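 note: temperature-sensitive tim23-1 mutant grown at 25 °C; 0% = DMSO wells with yeast and 100% = medium wells without yeast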
* = called active by the depositor; . = not tested or not shown. Most compounds without a hit are left out; they make up all but 4.6% or so of the library.

SMILES	tim23-1 inh	tim10-1 inh	SKKanGAS inh	TIM10 inh	NLRP3 yeast inh	PfHsp90 yeast 2	tim23-1 confirm
Cc1ccc(C(=O)N2CCSC2=S)cc1	56*	30	-2	15	-6	-2	51*
CCn1c(Cn2nnc(-c3ccccc3)n2)nnc1SCc1ccc(Cl)c(Cl)c1	53*	33	9	28	25	29	45*
CC1CN(CCOCCOc2ccccc2-c2ccccc2)CC(C)O1 (stereo unspecified)	5	1	5	-2	13	20	.
O=C(/C=C/c1ccccc1Cl)OCC(=O)c1ccc[nH]1	53*	7	.	11	5	-3	45*
COc1ccc(C(=O)N/N=C\c2coc3ccccc3c2=O)cc1	51*	13	-19	14	14	17	43*
Cc1cccnc1NC(=O)CN1C(=O)NC(C)(c2ccc3ccccc3c2)C1=O (stereo unspecified)	-3	2	-3	6	6	.	.
CCC1(C(=O)OC)CCc2c(cc(OC)c3ccccc23)C1=O (stereo unspecified)	14	-12	5	-12	18	-17	.
Cc1cc(NC2CCCC2)n2ncc(-c3ccccc3)c2n1	50*	37	23	22	15	-21	18
S=c1[nH]nc(C2CCCCC2)n1/N=C/c1ccccc1	67*	32	1	23	21	7	40*
Nc1n[nH]c(C2CC2)c1N=Nc1ccc(Cl)c(Cl)c1	69*	35	82*	39	30	.	9
N#C/C(=C\c1c[nH]c2ccccc12)C(=O)NC1CCCC1	59*	12	-1	29	20	-3	44*
Cc1sc(NC(=O)c2ccco2)nc1-c1ccccc1	56*	35	2	31	30	25	72*
Cc1ccc(-n2c(C)cc3c2CC(C)(C)CC3=O)cc1C	42	32	5	17	6	0	.
CC(C)Oc1cccc(C(=O)NC(=S)Nc2ccccc2)c1	51*	17	-9	26	4	-13	36
O=C(Nc1nc2c(F)cccc2s1)c1ccco1	55*	32	-1	22	37	17	54*
Cc1c(/C=N/NC(=O)c2ccccc2O)c2ccccn2c1C(=O)c1ccc(F)cc1	18	10	29	-1	26	-5	.
CC1(C)CC(=O)C(CC(=O)NC2CCCc3ccccc32)C(=O)C1 (stereo unspecified)	21	4	12	14	7	29	.
CN1C(=O)/C(=C\c2ccco2)N=C1c1ccc(Cl)cc1Cl	71*	20	-1	30	0	0	44*
Cc1nn(Cc2c(Cl)cccc2Cl)c(C)c1N	4	14	1	-3	4	17	.
Cc1cccc(N=Nc2ccc(O)c3ncccc23)c1	60*	18	92*	17	27	101*	56*
O=S(=O)(c1ccc2c(c1)oc1ccccc12)N1CCOCC1	15	7	-3	14	20	.	.
Cc1ccc(Nc2nc(-c3cccnc3)nc3ccccc23)cc1	56*	26	0	-13	35	-17	56*
O=C(NCC1CCN(Cc2ccc(F)cc2)CC1)Nc1cc(F)ccc1F	5	2	2	-25	21	-17	.
C1=CC(c2cc3ccccc3o2)OC(CCc2ccccc2)C1 (stereo unspecified)	-3	7	7	8	1	-1	.
O=C(CC1NC(=O)NC1=O)Nc1ccc(Cl)cc1 (stereo unspecified)	3	-9	1	-7	16	19	.
Cc1cccc(C(=O)Nc2ccc(C(=O)/C=C/c3ccncc3)cc2)c1	62*	34	2	26	23	-13	59*
CSc1nsc(N/N=C/c2ccccc2)c1C#N	6	13	-20	13	25	0	.

Compound activity: PubChem BioAssay, several laboratories
